# Results from the antibiotic and cytotoxicity screens of Wong et al. (2023).
# Out of some 39,000 compounds screened, about 1,500 (3.8%) were called active. The list comes from a sample in which actives are over-represented; it also holds similar structures and randomly drawn compounds.
# System: HSkMC (human skeletal muscle cells)
# Assay: cytotoxicity call (relative viability < 0.9)
# Conditions: 10 µM
row,Structure (SMILES),cytotoxicity call
1,C[C@H]1CN([C@@H](C)CO)S(=O)(=O)c2ccc(-c3cccnc3)cc2O[C@@H]1CN(C)CC1CCOCC1,inactive
2,C[C@@H]1CCCCO[C@@H](CN(C)C(=O)c2ccccc2)[C@@H](C)CN([C@H](C)CO)C(=O)c2cc(NC(=O)Nc3ccc(C(F)(F)F)cc3)ccc2O1,inactive
3,Cc1[nH]c(=O)[nH]c(=O)c1S(=O)(=O)N1CCN(c2ccccc2)CC1,inactive
4,CCN(CC)CCS(=O)(=O)[C@@H]1CCN2C(=O)c3coc(n3)CC(=O)C[C@H](O)/C=C(C)/C=C\CNC(=O)/C=C/[C@@H](C)[C@H](C(C)C)OC(=O)[C@@H]12,inactive
5,C[C@@H]1CN([C@H](C)CO)C(=O)Cc2cc(NS(=O)(=O)c3cn(C)cn3)ccc2O[C@@H]1CN(C)C(=O)Nc1ccccc1,inactive
6,C[C@H]1CN([C@@H](C)CO)C(=O)c2c(c3ccccc3n2C)-c2ccccc2CO[C@@H]1CN(C)Cc1cccc(C(F)(F)F)c1,active
7,COc1ccc(CN(C)C[C@H]2OCCCC[C@@H](C)Oc3ccc(NC(=O)Nc4ccc(C(F)(F)F)cc4)cc3C(=O)N([C@H](C)CO)C[C@H]2C)cc1,active
8,Cc1noc(C)c1S(=O)(=O)N(C)C[C@H]1Oc2ccc(NC(=O)Cc3cn(C)c4ccccc34)cc2CC(=O)N([C@H](C)CO)C[C@@H]1C,inactive
9,C[C@H](CO)N1C[C@H](C)[C@H](CN(C)C(=O)Nc2ccc3c(c2)OCO3)OCCCC[C@H](C)Oc2ccc(NS(=O)(=O)c3ccccc3)cc2C1=O,inactive
10,Cc1noc(C)c1S(=O)(=O)N(C)C[C@H]1Oc2ccc(N(C)C)cc2CC(=O)N([C@@H](C)CO)C[C@H]1C,inactive
11,C[C@@H]1CN([C@@H](C)CO)C(=O)c2c(c3ccccc3n2C)-c2ccccc2CO[C@@H]1CN(C)C(=O)Nc1cccc(Cl)c1Cl,inactive
12,C[C@@H]1CN([C@H](C)CO)C(=O)Cc2cc(NC(=O)CCC(F)(F)F)ccc2O[C@H]1CN(C)Cc1ccc(Cl)c(Cl)c1,inactive
13,COCC(=O)N1C[C@H](C)[C@H](OC)CN(C)C(=O)c2cc(NC(=O)c3cc(C)on3)ccc2OC[C@H]1C,inactive
14,C[C@@H]1CN([C@@H](C)CO)C(=O)Cc2cc(NS(=O)(=O)c3ccc(Cl)cc3)ccc2O[C@@H]1CN(C)Cc1ccc(Cl)c(Cl)c1,active
15,C[C@@H]1CCCCO[C@@H](CN(C)C(=O)Nc2ccccc2)[C@@H](C)CN([C@@H](C)CO)C(=O)c2cc(NC(=O)Nc3cccc4ccccc34)ccc2O1,inactive
16,C[C@@H]1CN([C@H](C)CO)C(=O)c2cc(NS(=O)(=O)c3cccs3)ccc2O[C@@H]1CN(C)Cc1ccc(Cl)c(Cl)c1,inactive
17,Cc1ccc(S(=O)(=O)N(C)C[C@H]2Oc3ccc(NS(=O)(=O)c4cccs4)cc3CC(=O)N([C@@H](C)CO)C[C@@H]2C)cc1,inactive
18,C[C@H](CO)N1C[C@H](C)[C@@H](CN(C)Cc2ccc(Cl)c(Cl)c2)OCCCC[C@H](C)Oc2ccc(NC(=O)CCC(F)(F)F)cc2C1=O,inactive
19,COc1ccc2cc3[n+](cc2c1OC)CCc1cc2c(cc1-3)OCO2.[Cl-],inactive
20,C[C@@H]1CCCCO[C@@H](CN(C)Cc2ccc3c(c2)OCO3)[C@H](C)CN([C@@H](C)CO)C(=O)c2cc(NC(=O)Nc3ccc(C(F)(F)F)cc3)ccc2O1,active
21,COc1ccccc1C(=O)Nc1ccc2c(c1)C(=O)N(C)[C@@H]1CC[C@H](CC(=O)NCc3ccc(Cl)c(Cl)c3)O[C@H]1CO2,inactive
22,C[C@H](CO)N1C[C@H](C)[C@@H](CN(C)C(=O)c2ccncc2)OCCCC[C@H](C)Oc2ccc(NS(C)(=O)=O)cc2C1=O,inactive

row,Structure (SMILES),cytotoxicity call
1,C[C@H](CO)N1C[C@H](C)[C@@H](CN(C)Cc2ccccc2)OCCCC[C@H](C)Oc2ccc(NC(=O)Nc3ccc(C(F)(F)F)cc3)cc2C1=O,active
2,C[C@@H]1CN([C@@H](C)CO)C(=O)c2cccc(NC(=O)Nc3ccccc3)c2O[C@H]1CN(C)Cc1ccc(Oc2ccccc2)cc1,inactive
3,O=C(O)CN1C(=O)c2cccc3cccc(c23)C1=O,inactive
4,C[C@H](CO)N1C[C@H](C)[C@H](CN(C)Cc2ccc(Oc3ccccc3)cc2)Oc2c(NC(=O)Nc3ccc(C(F)(F)F)cc3)cccc2C1=O,active
5,Clc1ccc(COC(Cn2ccnc2)c2ccc(Cl)cc2Cl)c(Cl)c1.O=[N+]([O-])O (stereo unspecified),inactive
6,COc1ccc(CN(C)C[C@H]2OCCCC[C@H](C)Oc3ccc(NC(=O)Nc4ccc(C(F)(F)F)cc4)cc3C(=O)N([C@@H](C)CO)C[C@@H]2C)cc1,active
7,C[C@@H]1CCCCO[C@@H](CN(C)Cc2ccc3c(c2)OCO3)[C@H](C)CN([C@H](C)CO)C(=O)c2cc(NC(=O)Nc3cccc4ccccc34)ccc2O1,active
8,COc1ccc(S(=O)(=O)N(C)C[C@H]2Oc3ccc(NS(C)(=O)=O)cc3C(=O)N([C@H](C)CO)C[C@@H]2C)cc1,inactive
9,C[C@@H]1CN([C@H](C)CO)C(=O)Cc2cc(NC(=O)C3CCCCC3)ccc2O[C@H]1CN(C)C(=O)Nc1ccc(C(F)(F)F)cc1,inactive
10,COc1ccc(N(C(=O)CCl)[C@@H](C(=O)NCCc2ccccc2)c2ccc(Cl)s2)cc1Cl,active
11,C[C@H](CO)N1C[C@H](C)[C@@H](CN(C)CC2CCCCC2)Oc2c(NC(=O)c3ccc(-c4nccs4)cc3)cccc2C1=O,inactive
12,COc1ccc(CN(C)C[C@@H]2Oc3ccc(NC(=O)Nc4cccc5ccccc45)cc3CC(=O)N([C@H](C)CO)C[C@@H]2C)cc1,inactive
13,C[C@H]1CN([C@@H](C)CO)C(=O)c2cccc(NC(=O)Nc3ccc4c(c3)OCO4)c2O[C@H]1CN(C)S(C)(=O)=O,inactive
14,Cc1ccc(S(=O)(=O)N[C@H]2C=C[C@H](CC(=O)NCCN3CCCCC3)O[C@@H]2CO)cc1,inactive
15,CC(C)(C)C(=O)Nc1ccccc1F,inactive
16,CO[C@H]1CN(C)C(=O)c2ccc(NC(=O)C3CCOCC3)cc2OC[C@H](C)N(Cc2cccnc2)C[C@@H]1C,inactive
17,C[C@@H]1CCCCO[C@H](CN(C)C(=O)C2CCCCC2)[C@@H](C)CN([C@H](C)CO)C(=O)c2cc(NC(=O)Cc3ccccc3)ccc2O1,inactive
18,COc1ccc(S(=O)(=O)N(C)C[C@H]2Oc3ncc(C#CC4(O)CCCC4)cc3C(=O)N([C@@H](C)CO)C[C@@H]2C)cc1,inactive
19,COC(=O)C1=C(C)NC(C)=C(C(=O)OCCN2CCN(C(c3ccccc3)c3ccccc3)CC2)C1c1cccc([N+](=O)[O-])c1 (stereo unspecified),inactive
20,CC(=O)n1cc([C@H]2C=C(C(=O)NCc3ccccc3)O[C@@H](OCc3ccc(CO)cc3)C2)c2ccccc21,inactive
21,C[C@@H]1CN([C@@H](C)CO)C(=O)c2cccc(NS(=O)(=O)c3ccc(F)cc3)c2O[C@@H]1CN(C)C(=O)Nc1ccc(C(F)(F)F)cc1,inactive
22,C[C@@H]1CN([C@H](C)CO)C(=O)c2cc(NC(=O)c3ccncc3)ccc2O[C@H]1CN(C)Cc1ccc(Oc2ccccc2)cc1,inactive

row,Structure (SMILES),cytotoxicity call
1,COc1cc2nccc(Oc3ccc(NC(=O)c4cn(C(C)C)c(=O)n(-c5ccc(F)cc5)c4=O)cc3F)c2cc1OC,active
2,NS(=O)(=O)c1ccccc1,inactive
3,O=C(NOCCO)c1cc(CN2OCCCC2=O)c(F)c(F)c1Nc1ccc(I)cc1F,inactive
4,C[C@@H]1CN([C@@H](C)CO)C(=O)c2cccc(NC(=O)CCCCCC(=O)Nc3ccccc3N)c2O[C@@H]1CN(C)Cc1ccccc1,inactive
5,COc1ccc(CN(C)C[C@H]2OCCCC[C@H](C)Oc3ccc(NS(=O)(=O)c4cccs4)cc3C(=O)N([C@@H](C)CO)C[C@@H]2C)cc1,inactive
6,Cc1nn(C)c(COc2ccc(N3CCN(S(=O)(=O)N(C)C)CC3)cc2)c1-c1cccc2c(CCCOc3cccc4ccccc34)c(C(=O)O)n(CCN3CCNCC3)c12,inactive
7,C[C@@H]1CN([C@H](C)CO)C(=O)c2cccc(NC(=O)Nc3ccc(C(F)(F)F)cc3)c2O[C@H]1CN(C)C(=O)Nc1ccc(C(F)(F)F)cc1,inactive
8,C[C@H](CO)N1C[C@H](C)[C@H](CN(C)CC2CCCCC2)Oc2c(NC(=O)c3nc4ccccc4s3)cccc2C1=O,inactive
9,O=C(CCCCCCC(=O)Nc1ccc([C@H]2C[C@H](c3ccccc3)O[C@H](c3ccncc3)O2)cc1)NO,inactive
10,Cn1c(=O)c2c(ncn2C[C@@H](O)CO)n(C)c1=O,inactive
11,O=C(C[C@H]1C=C[C@@H](NC(=O)c2cccc(F)c2)[C@H](CO)O1)NCCN1CCCC1,inactive
12,COc1ccc(-c2cnc3c(c2)C(=O)N([C@@H](C)CO)C[C@H](C)[C@H](CN(C)C(=O)Cc2ccccn2)O3)cc1,inactive
13,C[C@H]1CN([C@@H](C)CO)C(=O)Cc2cc(NC(=O)Nc3ccc(C(F)(F)F)cc3)ccc2O[C@H]1CN(C)C(=O)Nc1ccc(C(F)(F)F)cc1,active
14,Cc1noc(C)c1NC(=O)N(C)C[C@H]1Oc2ccc(NC(=O)CCCN(C)C)cc2C(=O)N([C@@H](C)CO)C[C@@H]1C,inactive
15,C[C@@H]1CN([C@H](C)CO)C(=O)c2cc(NC(=O)CCCN(C)C)ccc2O[C@H]1CN(C)S(=O)(=O)c1ccccc1,inactive
16,C[C@H]1CCCCO[C@H](CN(C)Cc2ccc(Cl)c(Cl)c2)[C@@H](C)CN([C@@H](C)CO)C(=O)c2cc(NC(=O)NC3CCCCC3)ccc2O1,active
17,C[C@@H]1CN([C@H](C)CO)C(=O)c2cc(NC(=O)NC3CCCCC3)ccc2O[C@@H]1CN(C)Cc1ccc(Oc2ccccc2)cc1,inactive
18,COc1ccc(NC(=O)Nc2ccc3c(c2)C(=O)N([C@H](C)CO)C[C@H](C)[C@H](CN(C)Cc2ccc(Oc4ccccc4)cc2)O3)cc1,active
19,C[C@@H]1CCCCO[C@H](CN(C)Cc2ccncc2)[C@@H](C)CN([C@@H](C)CO)C(=O)c2cc(NC(=O)Nc3ccccc3)ccc2O1,inactive
20,C#CC[C@H](c1nc2cc(Cl)ccc2c(=O)n1Nc1ccccc1)N(CCCN)C(=O)c1cccc(Cl)c1F,active
21,C[C@H]1CN([C@@H](C)CO)C(=O)Cc2cc(NC(=O)Cc3cn(C)c4ccccc34)ccc2O[C@H]1CN(C)Cc1ccc(Oc2ccccc2)cc1,active
22,Cc1noc(C)c1NC(=O)N(C)C[C@H]1OCCCC[C@@H](C)Oc2ccc(NC(=O)c3ccccc3)cc2C(=O)N([C@@H](C)CO)C[C@H]1C,inactive
